Assay results from PubChem BioAssay (Tox21).
Records with an inconclusive call do not appear. Active and inactive are the calls of the source. The call rests on the fitted dose curve; in most records, active means well fitted curve in the direction sought with a large enough effect in the repeat runs; inconclusive means weak or mixed curves; inactive means no such curve, though single readings can be large; an effect the other way counts as inactive or inconclusive.

Experiments:
[1] = qHTS RealTime-Glo MT Cell Viability Assay in HEK293 cells - 16 hour (AID 1224872); further: top concentration of the series differs between compounds; nearly all actives have a fitted effect of over 50% in size
Summary of the method: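 Homogeneous bioluminescent viability format in HEK293 cells (600 cells/well). Following 5 h at 37 C/5% CO2, 23 nL compound was pintooled; the signal was measured repeatedly during 40 h incubation.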

[2] = qHTS RealTime-Glo MT Cell Viability Assay in HepG2 cells - 8 hour (AID 1224873); further: nearly all actives have a fitted effect of over 55% in size
Summary of the method: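 Real-time viability: cells seeded at 600 per well together with NanoLuc and cell-permeant prosubstrate, compounds added after 5 h incubation. Luminescence tracked at 0, 8, 16, 24, 32 and 40 h of exposure.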

[3] = qHTS RealTime-Glo MT Cell Viability Assay in HEK293 cells - 40 hour (AID 1224874); details: RealTime-Glo luminescence; max response: hits give low values; further: nearly all actives have a fitted effect of over 50% in size
Summary of the method: (§1)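 Viable HEK293 cells reduce a cell-permeant prosubstrate; the product diffuses out and is consumed by NanoLuc in the medium to give light. Compounds went in after a 5 h incubation and plates were read over the treatment course.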

[4] = A CellTox Green Cytotoxicity Assay to monitor cytotoxicity in HEK293 cells - 24 hour (AID 1224875); further: series mostly up to about 77 µM; nearly all actives have a fitted effect of over 45% in size
Summary of the method: (§2)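 Fluorescence intensity, read at 0, 8, 16, 24, 32 and 40 h of compound treatment, reflected dye binding to DNA of dead HEK293 cells; compounds (23 nL, DMSO) were added 5 h after plating cells with reagent.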

[5] = A CellTox Green Cytotoxicity Assay to monitor cytotoxicity in HepG2 cells - 16 hour (AID 1224876); further: nearly all actives have a fitted effect of over 45% in size
Summary of the method: (§3)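 Using 1536-well format, dye-containing HepG2 suspension was seeded, allowed 5 h at 37 C/5% CO2, dosed by pintool with compounds, positive and negative controls, and imaged for fluorescence across 40 h.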

[6] = qHTS RealTime-Glo MT Cell Viability Assay in HepG2 cells - 32 hour (AID 1224877); further: nearly all actives have a fitted effect of over 55% in size
Summary of the method: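 Cell number in HepG2 cultures estimated from NanoLuc luminescence generated by metabolic reduction of a prosubstrate by living cells. The homogeneous, nonlytic format allowed repeated reads at 0, 8, 16, 24, 32 and 40 h of compound exposure.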

[7] = A CellTox Green Cytotoxicity Assay to monitor cytotoxicity in HepG2 cells - 24 hour (AID 1224878); further: nearly all actives have a fitted effect of over 45% in size
Summary of the method: as §3

[8] = A CellTox Green Cytotoxicity Assay to monitor cytotoxicity in HepG2 cells - 40 hour (AID 1224879); further: nearly all actives have a fitted effect of over 40% in size
Summary of the method: as §3

[9] = qHTS RealTime-Glo MT Cell Viability Assay in HEK293 cells - 0 hour (AID 1224880); further: top concentration of the series differs between compounds; nearly all actives have a fitted effect of over 45% in size
Summary of the method: as §1

[10] = A CellTox Green Cytotoxicity Assay to monitor cytotoxicity in HEK293 cells - 32 hour (AID 1224881); further: nearly all actives have a fitted effect of over 40% in size
Summary of the method: as §2
On the % scale 0 is the no-effect control and ±100 the full control effect.

CCCSC(=O)N(CCC)CCC
inactive: Potency [1] | Potency [2] | max response [3] 7.77% | Potency [4] | Potency [5] | Potency [6] | Potency [7] | Potency [8] | outcome [9] | Potency [10]

CCOc1nc(C(Cl)(Cl)Cl)ns1
inactive: Potency [1] | Potency [2] | max response [3] 3% | Potency [4] | Potency [5] | Potency [6] | Potency [7] | Potency [8] | outcome [9] | Potency [10]

CC(=O)Nc1cc([As](=O)(O)O)ccc1O
inactive: Potency [1] | Potency [2] | max response [3] -9.14% | Potency [4] | Potency [5] | Potency [6] | Potency [7] | Potency [8] | outcome [9] | Potency [10]

CCCCC(=O)Cl
inactive: Potency [1] | Potency [2] | max response [3] 5.77% | Potency [4] | Potency [5] | Potency [6] | Potency [7] | Potency [8] | outcome [9] | Potency [10]

CC1(C)COP(Oc2ccccc2)OC1
inactive: Potency [1] | Potency [2] | max response [3] -1.45% | Potency [4] | Potency [5] | Potency [6] | Potency [7] | Potency [8] | outcome [9] | Potency [10]

Nc1c(Br)cc([N+](=O)[O-])cc1[N+](=O)[O-]
inactive: Potency [1] | Potency [2] | max response [3] -10.5% | Potency [4] | Potency [5] | Potency [6] | Potency [7] | Potency [8] | outcome [9] | Potency [10]

O=C1CN=C(c2ccccc2)c2cc([N+](=O)[O-])ccc2N1
inactive: Potency [1] | Potency [2] | max response [3] -17.7% | Potency [4] | Potency [5] | Potency [6] | Potency [7] | Potency [8] | outcome [9] | Potency [10]

NC1=NC(=O)C(c2ccccc2)O1 (stereo not given)
inactive: Potency [1] | Potency [2] | max response [3] 1.11% | Potency [4] | Potency [5] | Potency [6] | Potency [7] | Potency [8] | outcome [9] | Potency [10]

CCC(=O)c1ccccc1
inactive: Potency [1] | Potency [2] | max response [3] 5.66% | Potency [4] | Potency [5] | Potency [6] | Potency [7] | Potency [8] | outcome [9] | Potency [10]

c1cc2c(c(N3CCNCC3)c1)OCCO2
inactive: Potency [1] | Potency [2] | max response [3] -2.14% | Potency [4] | Potency [5] | Potency [6] | Potency [7] | Potency [8] | outcome [9] | Potency [10]

O=C1c2ccccc2C(=O)c2ccccc21
inactive: activity change, negative = cytotoxicity [1] 16.4% [at 15.8 µM] | viability change, negative = cytotoxic [2] 0.64% [at 15.8 µM] | max response [3] 18.9% | activity change [4] 6.87% [at 15.8 µM, hits give high values] | cytotoxicity increase [5] 8.1% [at 15.8 µM] | activity change, negative = cytotoxic [6] 1.27% [at 15.8 µM] | cytotoxicity [7] 6.42% [at 15.8 µM] | cytotoxicity increase [8] 18.9% [at 15.8 µM] | activity change, negative = cytotoxicity [9] 1.83% [at 15.8 µM] | cytotoxicity increase [10] 6.55% [at 15.8 µM]

O=[N+]([O-])c1cccc(O)c1
inactive: Potency [1] | Potency [2] | max response [3] 4.13% | Potency [4] | Potency [5] | Potency [6] | Potency [7] | Potency [8] | outcome [9] | Potency [10]

CC(CCc1ccccc1)NC(C)C(O)c1ccc(O)cc1 (stereo not given)
inactive: Potency [1] | Potency [2] | max response [3] -21.9% | Potency [4] | Potency [5] | Potency [6] | Potency [7] | Potency [8] | outcome [9] | Potency [10]

CCOC(=O)C1(c2ccccc2)CCN(CCc2ccc(N)cc2)CC1
inactive: Potency [1] | Potency [2] | max response [3] -22.8% | Potency [4] | Potency [5] | Potency [6] | Potency [7] | Potency [8] | outcome [9] | Potency [10]

Clc1ccccc1N1CCNCC1
inactive: Potency [1] | Potency [2] | max response [3] 7.31% | Potency [4] | Potency [5] | Potency [6] | Potency [7] | Potency [8] | outcome [9] | Potency [10]

CC1(C)CON(Cc2ccccc2Cl)C1=O
inactive: Potency [1] | Potency [2] | max response [3] -0.432% | Potency [4] | Potency [5] | Potency [6] | Potency [7] | Potency [8] | outcome [9] | Potency [10]

O=C(Nc1ccccc1)c1ccccc1I
inactive: Potency [1] | Potency [2] | max response [3] -14.8% | Potency [4] | Potency [5] | Potency [6] | Potency [7] | Potency [8] | outcome [9] | Potency [10]

ClCC(Cl)Cl
inactive: Potency [1] | Potency [2] | max response [3] -2.64% | Potency [4] | Potency [5] | Potency [6] | Potency [7] | Potency [8] | outcome [9] | Potency [10]

CC(C(=O)c1ccccc1)N(C)C (stereo not given)
inactive: Potency [1] | Potency [2] | max response [3] 2.47% | Potency [4] | Potency [5] | Potency [6] | Potency [7] | Potency [8] | outcome [9] | Potency [10]

CN1CCN(C(=O)O[C@H]2c3nccnc3C(=O)N2c2ccc(Cl)cn2)CC1
inactive: Potency [1] | Potency [2] | max response [3] 6.06% | Potency [4] | Potency [5] | Potency [6] | Potency [7] | Potency [8] | outcome [9] | Potency [10]

CCOP(=S)(OCC)Oc1cc(-c2ccccc2)on1
inactive: Potency [1] | Potency [2] | max response [3] -12.9% | Potency [4] | Potency [5] | Potency [6] | Potency [7] | Potency [8] | outcome [9] | Potency [10]

CCCSC(=O)Cl
inactive: Potency [1] | Potency [2] | max response [3] 9.13% | Potency [4] | Potency [5] | Potency [6] | Potency [7] | Potency [8] | outcome [9] | Potency [10]

CCCSP(=O)(OCC)Oc1ccc(Br)cc1Cl (stereo not given)
inactive: Potency [1] | Potency [2] | max response [3] -3.49% | Potency [4] | Potency [5] | Potency [6] | Potency [7] | Potency [8] | outcome [9] | Potency [10]
